{
  "source": "PubChem BioAssay (Tox21)",
  "note": "Activity calls are given as the source filed them. Where a call stands in place of a potency, no number is given. Calls come from the whole dose curve; as a rule, active = well fitted curve in the direction sought with a large enough effect in the repeat runs; inconclusive = weak or mixed curves; inactive = flat fitted curve, though single readings scatter.",
  "data": [
    {"test": "qHTS assay to test for compound auto fluorescence at 535 nm (green) in HepG2 cells (AID 720675)", "conditions": "green autofluorescence 485/535 nm, 1 h; series mostly up to 46 µM", "values": [
      {"compound": "COC1=C(OC)C(=O)C(C/C=C(\\C)CC/C=C(\\C)CC/C=C(\\C)CC/C=C(\\C)CC/C=C(\\C)CC/C=C(\\C)CC/C=C(\\C)CC/C=C(\\C)CC/C=C(\\C)CCC=C(C)C)=C(C)C1=O", "Potency": "inactive"},
      {"compound": "COC(=O)C(CN)c1c[nH]c2ccc(OC)cc12", "note": "(stereo unspecified)", "Potency": "inactive"},
      {"compound": "CC(C)CCC[C@@H](C)[C@H]1CC[C@H]2[C@@H]3CC=C4C[C@@H](O)CC[C@]4(C)[C@H]3CC[C@]12C", "Potency": "inactive"},
      {"compound": "C=N[C@@H](C(=O)N[C@@H]1C(=O)N2[C@@H]1SC(C)(C)[C@@H]2C(=O)O)c1ccccc1", "Potency": "inactive"},
      {"compound": "Cc1c(O)c(=O)ccn1C", "Potency": "inactive"},
      {"compound": "CCOC(=O)COc1ccc2c(=O)cc(-c3ccccc3)oc2c1", "Potency": "inactive"},
      {"compound": "O=P(O)(O)CP(=O)(O)O", "Potency": "inactive"},
      {"compound": "CC12CCC(C1)C(C)(C)C2=O", "note": "(stereo unspecified)", "Potency": "inactive"},
      {"compound": "CC(=O)Nc1ccc(OC(C)=O)cc1", "Potency": "inactive"},
      {"compound": "CCN(CC)CCOC[C@H]1O[C@@H](O)[C@H](OCCN(CC)CC)[C@@H](O)[C@@H]1O", "Potency": "inactive"},
      {"compound": "OCC1(CO)COC(C(Cl)(Cl)Cl)OC1", "Potency": "inactive"},
      {"compound": "C=C1[C@H](CO)[C@@H](O)C[C@@H]1n1cnc2c(=O)[nH]c(N)nc21", "Potency": "inactive"},
      {"compound": "O=S(=O)(O)CC(S)CS", "note": "(stereo unspecified)", "Potency": "inactive"},
      {"compound": "COc1ccc(/C=N/NC(=O)c2ccncc2)c(C(=O)O)c1OC", "Potency": "inactive"},
      {"compound": "CCCCCCCCCCCCCCCCCCOCC(COP(=O)([O-])OCC[N+](C)(C)C)OC", "note": "(stereo unspecified)", "Potency": "inactive"},
      {"compound": "NC(=O)CC[C@@H]1NC(=O)[C@H](Cc2ccccc2)NC(=O)[C@H](Cc2ccc(O)cc2)NC(=O)[C@@H](N)CSSC[C@@H](C(=O)N2CCC[C@H]2C(=O)N[C@@H](CCCN=C(N)N)C(=O)NCC(N)=O)NC(=O)[C@H](CC(N)=O)NC1=O", "Potency": "inactive"},
      {"compound": "CCC[C@@H]1C[C@@H](C(=O)N[C@@H]([C@H]2O[C@H](SC)[C@H](OP(=O)(O)O)[C@@H](O)[C@H]2O)[C@H](C)Cl)N(C)C1", "Potency": "inactive"},
      {"compound": "C[C@H](NCCc1ccc(O)cc1)[C@H](O)c1ccc(O)cc1", "Potency": "inactive"},
      {"compound": "CC(C)(COP(=O)(O)OP(=O)(O)OC[C@H]1O[C@@H](n2cnc3c(N)ncnc32)[C@H](O)[C@@H]1OP(=O)(O)O)C(O)C(=O)NCCC(=O)NCCS", "note": "(stereo partly specified)", "Potency": "inactive"},
      {"compound": "CC(CNC(=O)c1cccnc1)NC(=O)c1cccnc1", "note": "(stereo unspecified)", "Potency": "inactive"},
      {"compound": "O=C(O)c1cc(O)c2c(c1)[C@H]([C@H]1c3cc(C(=O)O)cc(O)c3C(=O)c3c(O[C@@H]4O[C@H](CO)[C@@H](O)[C@H](O)[C@H]4O)cccc31)c1cccc(O[C@@H]3O[C@H](CO)[C@@H](O)[C@H](O)[C@H]3O)c1C2=O", "Potency": "inactive"},
      {"compound": "C=CCN1C(=O)C(CC(C)C)NC1=S", "note": "(stereo unspecified)", "Potency": "inactive"},
      {"compound": "C[C@H](O)CN(C)C", "Potency": "inactive"},
      {"compound": "CNC(=O)OCc1cccc(COC(=O)NC)n1", "Potency": "inactive"},
      {"compound": "NC(=O)[C@H]1O[C@@H](O)[C@H](O)[C@@H](O)[C@@H]1O", "Potency": "inactive"},
      {"compound": "O=P(O)(O)C(O)(Cn1ccnc1)P(=O)(O)O", "Potency": "inactive"},
      {"compound": "NC(=O)[C@@H]1C[C@]2(NC(=O)NC2=O)c2cc(F)ccc2O1", "Potency": "inactive"},
      {"compound": "COc1ccc([C@@H]2CC(=O)c3c(O)cc(O[C@@H]4O[C@H](CO[C@@H]5O[C@@H](C)[C@H](O)[C@@H](O)[C@H]5O)[C@@H](O)[C@H](O)[C@H]4O)cc3O2)cc1O", "Potency": "inactive"},
      {"compound": "CC[C@H]1OC(=O)C[C@@H](O)[C@H](C)[C@@H](O[C@@H]2O[C@H](C)[C@@H](O[C@H]3C[C@@](C)(O)[C@@H](O)[C@H](C)O3)[C@H](N(C)C)[C@H]2O)[C@@H](CC=O)C[C@@H](C)C(=O)/C=C/C(C)=C/[C@@H]1CO[C@@H]1O[C@H](C)[C@@H](O)[C@@H](OC)[C@H]1OC", "Potency": "inactive"},
      {"compound": "NC(=O)C1c2ccccc2CCc2ccccc21", "Potency": "inactive"},
      {"compound": "CC(C)=CCC/C(C)=C/CC/C(C)=C/CC/C(C)=C/CC1=C(C)C(=O)c2ccccc2C1=O", "Potency": "inactive"},
      {"compound": "COc1cc2c(c(OC)c1OC)-c1c(cc3c(c1OC)OCO3)C[C@@H](C)[C@](C)(O)C2", "Potency": "inactive"},
      {"compound": "O=C1CCC(c2ccccc2)(C2CCN(Cc3ccccc3)CC2)C(=O)N1", "note": "(stereo unspecified)", "Potency": "inactive"},
      {"compound": "O=C(Cn1cnnn1)N[C@@H]1C(=O)N2C(C(=O)O)=C(CSc3nncs3)CS[C@H]12", "Potency": "inactive"},
      {"compound": "CN[C@H](CC(C)C)C(=O)N[C@H]1C(=O)N[C@@H](CC(N)=O)C(=O)N[C@H]2C(=O)N[C@H]3C(=O)N[C@H](C(=O)N[C@@H](C(=O)O)c4cc(O)cc(O)c4-c4cc3ccc4O)[C@H](O)c3ccc(c(Cl)c3)Oc3cc2cc(c3O[C@@H]2O[C@H](CO)[C@@H](O)[C@H](O)[C@H]2O[C@H]2C[C@](C)(N)C(O)[C@H](C)O2)Oc2ccc(cc2Cl)[C@H]1O", "note": "(stereo partly specified)", "Potency": "inactive"},
      {"compound": "CC[C@H]1OC(=O)[C@H](C)C(=O)[C@H](C)[C@@H](O[C@@H]2O[C@H](C)C[C@H](N(C)C)[C@H]2O)[C@](C)(OC)C[C@@H](C)C(=O)[C@H](C)[C@H]2N(CCCCn3cnc(-c4cccnc4)c3)C(=O)O[C@]12C", "Potency": "inactive"}
    ]}
  ]
}
